These results are taken from PubChem BioAssay.

The source made the active and inactive calls.

Assay [1] addresses Albumin (Bos taurus) (UniProt P02769). Description: bovine serum albumin binders on microarray, profiling panel, artefact control for SMM control protein annotation, biochemical, small-molecule microarray, Alexa647 label, 635/667 nm fluorescence (AID 1118).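 Also: score merges 667 nm emission intensity and signal-to-noise per printed compound spot.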 The note with it: BSA-A647 binding, fluorescence 635 nm, higher = more signal.
The nature of assay [2]: small-molecule microarray binders of probe aXIP, primary screen, biochemical, NeuroSMM set, 635/667 nm fluorescence (AID 1119).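 Also: probe is the protein aXip251-270 applied at 1 µg/mL to compound-printed slides; binding of probe to printed compounds measured as 667 nm fluorescence plus signal to noise.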 The note with it: higher = more signal, called active from +8 up or from −8 down.
Assay [3] is described as follows: small-molecule binders of probe aNOTCH3, primary screen, biochemical, small-molecule microarray, 635/667 nm fluorescence (AID 1120).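 Also: probe is a biotin-tagged antibody raised against NOTCH3 rather than NOTCH3 protein; score merges spot fluorescence near 667 nm with spot signal to noise.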 The note with it: higher = more signal.
A short description of assay [4]: small-molecule binders of probe aNOTCH2, primary screen, biochemical, small-molecule microarray, 635/667 nm fluorescence (AID 1121).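 Also: score merges feature fluorescence read at 667 nm with its signal to noise.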 The note with it: higher = more signal.
Assay [5] deals with Carbonic anhydrase 2 (Homo sapiens) (UniProt P00918). Description: CAII small-molecule binders, profiling panel, biochemical, small-molecule microarray, Alexa647-labelled CAII (AID 1122). The note with it: CAII-A647 binding fluorescence, higher = more signal.
The nature of assay [6]: COS7 lysate on small-molecule microarray, probe aHis, 635 nm (AID 1123).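 Also: z-score combines 667nm fluorescence intensity with signal-to-noise per printed compound spot.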 The note with it: COS7 cell lysate, fluorescence, higher = more signal.
The nature of assay [7]: compound binding in COS7 lysate, probe aLAP1, primary screen, cell lysate, small-molecule microarray (AID 1124).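 Also: lysate comes from COS7 cells expressing LAP1 and is applied at 0.3 µg/mL; score merges spot fluorescence near 667 nm with signal-to-noise over triplicate slides.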 The note with it: probe aLAP1, fluorescence, higher = more signal.
Assay [8] has as its system Sam68 (KHDRBS1). Description: Sam68 small-molecule binders, primary screen, biochemical, small-molecule microarray, 635 nm fluorescence (AID 1125).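 Also: score merges 667 nm channel intensity with signal to noise over triplicate slides.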 The note with it: small-molecule microarray binding, higher = more signal.
For assay [9], the system named is Chordin-like protein 2 (CHRDL2). Nature of the assay: CHRDL2 small-molecule binders, primary screen, biochemical, small-molecule microarray, 635 nm fluorescence (AID 1126).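 Also: printed compound slides probed with Chrdl2 protein at 4 µg/mL for 1 h at 4 C; score merges 667 nm emission intensity with signal to noise over three replicate slides.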 The note with it: small-molecule microarray binding, fluorescence 635 nm; higher = more signal.
For assay [10], the target named is Concanavalin-A (Canavalia ensiformis) (UniProt P02866). Nature of the assay: ConA small-molecule binders, primary screen, artefact control for SMM control protein annotation, biochemical, small-molecule microarray, Alexa647 label, 635 nm (AID 1127).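 Also: z combines 667 nm emission intensity with signal-to-noise across three replicate slides.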 The note with it: ConA-A647 binding fluorescence, higher = more signal.
Chain of Concanavalin-A (Canavalia ensiformis) (P02866 whole entry, looked up): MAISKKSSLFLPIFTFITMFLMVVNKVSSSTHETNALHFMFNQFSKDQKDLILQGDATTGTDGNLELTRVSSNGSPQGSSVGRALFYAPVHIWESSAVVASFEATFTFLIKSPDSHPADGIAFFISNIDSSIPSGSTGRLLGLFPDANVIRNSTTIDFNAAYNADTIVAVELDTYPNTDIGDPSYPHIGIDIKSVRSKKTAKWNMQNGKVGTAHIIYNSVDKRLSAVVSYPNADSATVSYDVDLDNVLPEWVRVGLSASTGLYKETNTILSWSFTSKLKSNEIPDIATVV
Assay [11] can be described thus: anti-His antibody binders, primary screen, artefact control for SMM control protein annotation, biochemical, small-molecule microarray, 635 nm fluorescence (AID 1128).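 Also: score merges feature fluorescence with signal-to-noise for each printed compound spot.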 The note with it: anti-His Alexa647 antibody binding, higher = more signal.
The subject of assay [12] is Human papillomavirus type 1a E7 protein (residues 1-88). Description: HPV1a E7 small-molecule binders, primary screen, biochemical, small-molecule microarray, residues 1-88, 635 nm (AID 1129). The note with it: small-molecule microarray binding, fluorescence 635 nm; higher = more signal.
Assay [13] deals with Focal adhesion kinase 1 (Homo sapiens) (UniProt Q05397). Description: small-molecule microarray binders of FAK, primary screen, biochemical, 635/667 nm fluorescence, BSA, DTT (AID 1130).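 Also: composite of spot emission at 667 nm and signal to noise over triplicate slides.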 The note with it: PTK2 binding, 635 nm fluorescence, higher = more signal.
Chain of Focal adhesion kinase 1 (Homo sapiens) (Q05397 whole entry, looked up): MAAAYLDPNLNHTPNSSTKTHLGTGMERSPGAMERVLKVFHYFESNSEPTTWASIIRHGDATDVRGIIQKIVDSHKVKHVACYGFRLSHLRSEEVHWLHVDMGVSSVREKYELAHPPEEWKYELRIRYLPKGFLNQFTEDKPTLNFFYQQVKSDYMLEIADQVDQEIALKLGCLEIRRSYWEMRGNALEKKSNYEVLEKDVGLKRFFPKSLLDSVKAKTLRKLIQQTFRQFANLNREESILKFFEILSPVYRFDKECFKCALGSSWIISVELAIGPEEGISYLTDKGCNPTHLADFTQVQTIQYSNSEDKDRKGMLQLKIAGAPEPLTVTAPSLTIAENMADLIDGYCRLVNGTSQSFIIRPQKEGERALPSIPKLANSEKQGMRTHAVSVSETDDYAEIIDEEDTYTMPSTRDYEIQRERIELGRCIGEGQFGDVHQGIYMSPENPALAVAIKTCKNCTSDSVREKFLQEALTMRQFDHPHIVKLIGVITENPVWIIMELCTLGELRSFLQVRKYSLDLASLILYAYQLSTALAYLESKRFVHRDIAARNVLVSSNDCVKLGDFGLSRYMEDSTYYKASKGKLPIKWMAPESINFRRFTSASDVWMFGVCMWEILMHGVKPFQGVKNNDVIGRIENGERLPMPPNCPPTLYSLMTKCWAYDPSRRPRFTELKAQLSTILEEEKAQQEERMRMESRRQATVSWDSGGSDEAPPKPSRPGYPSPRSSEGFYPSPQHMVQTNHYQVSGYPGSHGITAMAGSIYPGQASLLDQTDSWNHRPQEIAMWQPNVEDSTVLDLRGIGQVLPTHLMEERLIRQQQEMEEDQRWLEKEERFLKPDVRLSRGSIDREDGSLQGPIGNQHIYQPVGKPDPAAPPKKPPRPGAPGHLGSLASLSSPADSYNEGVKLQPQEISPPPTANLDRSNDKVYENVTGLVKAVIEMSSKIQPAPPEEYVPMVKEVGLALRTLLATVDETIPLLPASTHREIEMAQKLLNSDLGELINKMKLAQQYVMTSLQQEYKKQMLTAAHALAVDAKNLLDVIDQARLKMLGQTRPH
Assay [14] has as its system Fibrinogen (Alexa647-labelled). Nature of the assay: fibrinogen binders on compound microarrays, profiling panel, artefact control for SMM control-protein annotation, biochemical, small-molecule microarray, 635/667 nm fluorescence (AID 1131).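 Also: z-score merges 667 nm fluorescence with per-spot signal-to-noise over triplicate slides.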 The note with it: fibrinogen-A647 binding fluorescence, higher = more signal.
The target of assay [15] is Follistatin (Homo sapiens) (UniProt P19883). Description: follistatin binders on small-molecule microarrays, primary screen, biochemical, small-molecule microarray, 635/667 nm fluorescence (AID 1132). The note with it: FST binding, 635 nm fluorescence, higher = more signal.
Chain of Follistatin (Homo sapiens) (P19883 whole entry, looked up): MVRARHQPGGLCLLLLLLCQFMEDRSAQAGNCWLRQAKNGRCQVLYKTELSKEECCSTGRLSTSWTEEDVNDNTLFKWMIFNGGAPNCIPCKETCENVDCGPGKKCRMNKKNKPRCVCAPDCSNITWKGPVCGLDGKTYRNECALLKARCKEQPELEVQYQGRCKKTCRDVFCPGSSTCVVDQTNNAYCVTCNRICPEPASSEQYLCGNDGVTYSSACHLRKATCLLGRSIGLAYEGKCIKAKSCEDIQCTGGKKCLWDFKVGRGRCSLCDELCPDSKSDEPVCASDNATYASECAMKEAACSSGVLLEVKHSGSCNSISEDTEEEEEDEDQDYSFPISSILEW
For assay [16], the target named is Fibroblast growth factor 2 (Homo sapiens) (UniProt P09038). Nature of the assay: FGF2 binders on small-molecule microarrays, primary screen, biochemical, small-molecule microarray, 635/667 nm fluorescence (AID 1133). The note with it: small-molecule microarray binding, FGF2, fluorescence 635/667; higher = more signal.
Chain of Fibroblast growth factor 2 (Homo sapiens) (P09038 whole entry, looked up): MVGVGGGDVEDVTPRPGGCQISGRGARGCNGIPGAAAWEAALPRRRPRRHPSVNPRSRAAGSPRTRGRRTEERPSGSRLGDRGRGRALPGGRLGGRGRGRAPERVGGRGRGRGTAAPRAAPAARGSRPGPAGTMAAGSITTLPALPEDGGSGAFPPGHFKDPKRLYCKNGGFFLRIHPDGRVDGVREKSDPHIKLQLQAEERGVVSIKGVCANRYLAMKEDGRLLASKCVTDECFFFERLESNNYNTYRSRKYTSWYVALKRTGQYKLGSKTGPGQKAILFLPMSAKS
The nature of assay [17]: mitochondrial membrane potential change in A549 cells, profiling panel, cell-based, JC-1 fluorescence, basal, 24 h, 100 nL (AID 1138).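 Also: A549 lung adenocarcinoma cells under basal conditions with no added stimulus; test concentration not given here.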 The note with it: higher = more signal.
Assay [18] relates to Lefty1. Description: Lefty1 binders on small-molecule microarrays, primary screen, biochemical, small-molecule microarray, 635/667 nm fluorescence (AID 1139). The note with it: small-molecule microarray binding, fluorescence 635/667; higher = more signal.
Assay [19] has as its system wheat germ agglutinin (Triticum aestivum), Alexa647-labelled. Nature of the assay: wheat germ agglutinin binders on compound microarrays, profiling panel, artefact control for SMM control-protein annotation, biochemical, small-molecule microarray, 635/667 nm fluorescence (AID 1140).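 Also: score merges 667 nm feature emission with signal to noise over triplicate slides.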 The note with it: WGA-A647 binding, 635 nm fluorescence, higher = more signal.
The target of assay [20] is Luciferin 4-monooxygenase (Photinus pyralis) (UniProt P08659). Nature of the assay: firefly luciferase enzyme inhibitors, primary screen, biochemical, luminescence, purified enzyme, 2006 set (AID 1141).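 Also: cell-free assay with purified firefly luciferase at 100 ng per well in PBS; test concentration not given here.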 The note with it: SteadyGlo luminescence, 30 min, higher = more signal, called active from +8 up or from −8 down.
Chain of Luciferin 4-monooxygenase (Photinus pyralis) (P08659 whole entry, looked up): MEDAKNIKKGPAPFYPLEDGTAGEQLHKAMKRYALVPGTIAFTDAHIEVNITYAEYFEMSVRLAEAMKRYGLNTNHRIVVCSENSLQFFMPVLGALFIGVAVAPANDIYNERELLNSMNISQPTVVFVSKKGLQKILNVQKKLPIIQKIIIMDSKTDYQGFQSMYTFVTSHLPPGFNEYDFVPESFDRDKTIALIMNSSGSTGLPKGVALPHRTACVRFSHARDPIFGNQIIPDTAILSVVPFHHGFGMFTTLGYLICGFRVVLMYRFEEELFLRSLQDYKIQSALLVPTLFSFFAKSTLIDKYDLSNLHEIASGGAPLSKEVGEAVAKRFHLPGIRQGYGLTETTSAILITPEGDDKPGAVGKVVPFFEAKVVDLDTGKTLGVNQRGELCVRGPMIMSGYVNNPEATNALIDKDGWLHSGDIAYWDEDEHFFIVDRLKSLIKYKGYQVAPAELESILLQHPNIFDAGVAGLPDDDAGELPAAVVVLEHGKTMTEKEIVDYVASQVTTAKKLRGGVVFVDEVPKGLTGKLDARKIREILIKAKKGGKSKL

Chain of Albumin (Bos taurus) (P02769 whole entry, looked up): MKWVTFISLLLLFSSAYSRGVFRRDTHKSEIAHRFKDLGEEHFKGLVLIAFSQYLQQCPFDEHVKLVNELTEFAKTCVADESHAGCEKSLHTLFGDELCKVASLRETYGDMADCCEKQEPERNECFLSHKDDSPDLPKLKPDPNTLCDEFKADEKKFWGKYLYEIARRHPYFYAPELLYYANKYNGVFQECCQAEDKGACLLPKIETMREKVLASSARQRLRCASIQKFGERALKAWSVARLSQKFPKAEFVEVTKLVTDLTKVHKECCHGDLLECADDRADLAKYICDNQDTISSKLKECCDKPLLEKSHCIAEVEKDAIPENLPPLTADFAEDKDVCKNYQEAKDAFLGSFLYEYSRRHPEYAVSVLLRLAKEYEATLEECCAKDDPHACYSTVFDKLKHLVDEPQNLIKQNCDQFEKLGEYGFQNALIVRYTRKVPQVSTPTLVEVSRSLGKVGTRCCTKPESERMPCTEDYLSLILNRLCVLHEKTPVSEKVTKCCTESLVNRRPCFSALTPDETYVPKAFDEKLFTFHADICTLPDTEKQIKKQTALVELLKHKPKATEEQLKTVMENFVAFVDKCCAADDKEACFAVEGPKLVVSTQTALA

As to `C=CCC(OC(C)=O)[C@@H]1[C@@H](N(Cc2cccc3ccccc23)C(=O)Cc2ccc(F)cc2)c2cc(OCCCO)ccc2N1C(=O)c1ccc2ccccc2n1` (stereo not given in full), the composite z-score was -0.0728 in assay [1]; -0.0125 in assay [3]; 0.0156 in assay [4]; 0.409 in assay [5]; 0.0549 in [6]; 0.398 in [7]. The composite z-score in assay [8] was -0.301; in assay [9], 0.192; in assay [10] it was 0.483; in assay [11] it was -0.478; in assay [12], -0.0554; in [13], -0.122. In addition, the composite z-score in [14] is 0.0688; in assay [15] it was 0.187; in assay [16] it was 0.386; in [18], -0.553; in [19], 0.748. The composite Z-score in assay [2] is -0.486 (inactive). The z-score in assay [17] is -0.0984; in [20] it was 0.0778 (inactive).
Turning to `C=CC[C@@]1(C(=O)N2CCOCC2)N=C(c2ccc(OCCCO)cc2)O[C@@H]1c1ccccc1CN=[N+]=[N-]`, the composite z-score in assay [1] stood at 0.774; in [3] it was 0.405; in [4], 0.083; in assay [5] it was 0.527; in assay [6] it was 2.89; in assay [7], 1.41. Also, the composite z-score in assay [8] is 1.33; in assay [9], -0.186; in assay [10] it was 1.16; in assay [11], 3.06; in assay [12], 1.23; in assay [13] it was 0.201. Also, the composite z-score was found to be 0.905 in [14]; 1.35 in assay [15]; 1.45 in assay [16]; 0.349 in assay [18]; 0.786 in assay [19]. Further, the composite Z-score in assay [2] was 0.28 (inactive). For the same molecule, the figures for the z-score in assay [17] and in [20] were 1.97 and 0.0079 (inactive), respectively.
For `C#CCN([C@@H](Cc1ccc(O)cc1)C(=O)OC)[C@@H](/C=C/C1CC1)[C@H](O)Cc1ccccc1`, the composite z-score in [1] is -0.865; in assay [3], -0.0567; in assay [4], -0.172; in assay [5], -0.303; in assay [6] it was 0.071; in [7], 0.0995. In addition, the composite z-score is -0.0361 in [8]; 0.523 in assay [9]; -0.58 in [10]; 0.241 in [11]; -0.968 in [12]; -0.0524 in [13]. Moreover, the composite z-score is -0.519 in [14]; 0.814 in assay [15]; -0.0354 in assay [16]; 0.618 in [18]; -0.55 in assay [19]. Further, the composite Z-score in assay [2] is -0.0582 (inactive). Also, the z-score was -1.6 in [17] and -0.0396 (inactive) in assay [20].
For `CCOC(=O)C1CCCCN1` (stereo not given), the composite z-score turned out to be 0.351 in [1]; 0.77 in [3]; 0.435 in assay [4]; 0.175 in assay [5]; 0.437 in [6]; 0.471 in [7]. The composite z-score in assay [8] was 0.983; in assay [9], 0.47; in [10], 0.562; in assay [11], 0.313; in assay [12], 0.859; in assay [13], -0.0288. The composite z-score worked out at 0.367 in assay [14]; 0.599 in assay [15]; 0.522 in assay [16]; 0.589 in assay [18]; 0.109 in assay [19]. For the same molecule, in assay [2], the composite Z-score is 0.104 (inactive). Besides, the z-score is -0.0223 in assay [17] and 0.48 (inactive) in [20].
As to `O=C(N1CCCCC1)[C@@]1(CCS(=O)(=O)c2ccccc2)COC(c2ccc(OCCCO)cc2)=N1`, the composite z-score in [1] came to 0.107; in assay [3], 0.289; in assay [4], 0.207; in [5], 0.582; in [6], 2.66; in assay [7], 0.729. Besides, the composite z-score in [8] was determined as 1.31; in assay [9] it was 0.225; in [10], 1.1; in [11] it was 2.55; in [12] it was 1.22; in assay [13] it was 0.298. Moreover, the composite z-score worked out at 0.839 in assay [14]; 1.4 in [15]; 1.52 in assay [16]; 0.126 in [18]; 0.848 in assay [19]. Moreover, in assay [2], the composite Z-score was 0.674 (inactive). Moreover, the figures for the z-score in [17] and in [20] were 0.32 and -0.0825 (inactive), respectively.
Regarding `COc1ccc(CCN2C(=O)[C@@]3(Cc4ccccc42)c2ccccc2C(=O)N(Cc2ccccc2OC)[C@H]3c2ccc(CO)cc2)cc1`, the composite z-score in assay [1] is 0.282; in [3], -0.177; in assay [4] it was -0.0785; in assay [5], 0.162; in assay [6], 0.215; in assay [7] it was -0.778. Besides, the composite z-score in assay [8] was -0.232; in [9], -0.761; in assay [10] it was -0.516; in assay [11], -0.983; in assay [12] it was -1.04; in [13], -0.149. Also, the composite z-score in assay [14] was -1.45; in [15] it was -1.19; in [16], -0.832; in [18], -1.55; in assay [19], -0.176. For the same molecule, the composite Z-score in assay [2] is -0.0127 (inactive). Also, the z-score in assay [17] was 0.132; in assay [20] it was -0.377 (inactive).
